# Screening data as filed in PubChem.
# Anthrax LF inh2 = inhibitors of Bacillus anthracis lethal factor protease. P15917. multiplex microsphere protease cleavage assay, LF. inhibition, % at 10 µM. 360,000 compounds, 0.12% hits. AID 588501; also: plate controls were buffer without enzyme for full effect and enzyme alone for no effect
# VHR inh abs = DUSP3 (human) phosphatase inhibition; recombinant VHR phosphatase, pNPP absorbance; P51452; inhibition, % at 13.3 µM; 290,000 compounds, 0.52% hits; in the data active = inhibition above about 50%
# Target sequence (P51452 whole entry, looked up): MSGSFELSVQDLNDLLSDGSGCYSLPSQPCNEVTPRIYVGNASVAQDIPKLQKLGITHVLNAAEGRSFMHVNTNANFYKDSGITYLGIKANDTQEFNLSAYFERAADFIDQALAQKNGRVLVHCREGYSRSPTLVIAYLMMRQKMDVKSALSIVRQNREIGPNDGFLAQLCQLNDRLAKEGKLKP
# BoNT F protease = inhibitors of Botulinum neurotoxin F light chain protease; Multiplex microsphere protease cleavage assay, flow cytometry; inhibition, % at 10 µM; 360,000 compounds, 0.22% hits; AID 588497; in the data active = inhibition above about 35%, passing the limit was not always enough; inconclusive = no clear call, values can overlap the other calls; also: plate controls were buffer without enzyme for full effect and enzyme alone for no effect
# Autofluor counter = counter-screen for toxin protease inhibitors: compound fluorescence | AID 624483 | 360,000 compounds, 3.1% hits | compound autofluorescence counterscreen, microsphere flow cytometry; stronger effect = higher value | fluorescence intensity (concentration not given with the values); in the data active = fluorescence intensity above about 16000; inconclusive = no clear call, values can overlap the other calls
# BoNT-A LC inh2 = BoNT A light chain protease inhibition; multiplex microsphere protease substrate cleavage, flow cytometry; inhibition, % at 10 µM; 360,000 compounds, 0.17% hits; also: plate controls were buffer without enzyme for full effect and enzyme alone for no effect
# MazF activator = activators of E. coli MazEF toxin-antitoxin RNase; activation, % at 20 µM; 350,000 compounds, 0.32% hits; P0AE70; FAM/BHQ RNA-DNA oligo cleavage fluorescence, 5 h; in the data active = activation above about 50%
# Target sequence (P0AE70 whole entry, looked up): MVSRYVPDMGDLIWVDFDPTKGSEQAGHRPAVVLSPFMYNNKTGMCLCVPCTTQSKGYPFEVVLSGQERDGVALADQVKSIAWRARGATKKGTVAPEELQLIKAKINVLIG
# An asterisk follows results filed as active; ? = inconclusive; / = no result given. Sampled rows, rich in hits. Any-hit rate of the full collection: about 4.1%. Rule as the data show it, unless noted: active = inhibition above about 30%; inconclusive = no clear call, values can overlap the other calls; inactive = below that.
SMILES,Anthrax LF inh2,VHR inh abs,BoNT F protease,Autofluor counter,BoNT-A LC inh2,MazF activator
Cc1nn(-c2ccc(N3CCOCC3)nn2)c(C)c1CCC(=O)N1CCN(C)CC1,?,16.6,?,?,?,9.6
O=C(NCc1nnc(SCC(=O)N2CCCCCC2)o1)c1ccccc1F,-1.1,5.5,-1.8,5925,-0.1,8.3
CCCCCCSc1nsc(NC(C)=O)n1,-2.2,13.6,9.2,2395,0.4,-0.7
COc1cc(/C=C/CN2CCC(CO)(CC3CCCCO3)CC2)ccc1O (stereo not drawn),-6.7,51.4*,3.2,3930,-0.5,-21.3
COc1cc(C2=NOC(C(=O)NCc3ccc(F)cc3)C2)cc(OC)c1OC (stereo not drawn),0.0,-5.0,-6.4,17938*,-1.5,2.3
COC(=O)CC(=O)O[C@H]1C=C[C@@H](NC(=O)OC(C)(C)C)C1,4.5,/,-6.7,3091,-0.3,9.6
Cc1ccccc1-n1nnnc1-c1ccccc1,-1.9,11.9,-2.2,23616*,-2.6,4.1
COc1ccc(-c2nn(-c3ccccc3)cc2C(=O)N(C)C)cc1,1.6,52.6*,-0.5,3278,1.0,-1.5
COc1ccc(NC(=O)c2ccc(-n3cccn3)nc2)c(OC)c1,-6.4,27.0,-6.4,22774*,-2.7,-1.8
O=C(CCNC(=O)C1CCN(S(=O)(=O)c2ccccc2)CC1)NCc1ccccc1Cl,-0.1,-3.6,9.0,4711,0.7,-0.7
c1csc(-c2nnc(-c3ccc(N4CCOCC4)cc3)o2)c1,-1.6,4.3,1.6,20353*,0.7,1.6
Cc1cc(Nc2ncc(Cl)cc2Cl)n(-c2ccccc2)n1,0.3,-21.8,-2.9,2195,-0.4,-3.0
COc1ccc(NS(=O)(=O)c2ccc(SC)cc2)c(OC)c1,0.6,-20.6,1.7,21230*,6.0,2.3
CCCCn1c(CCn2nc(C)c(Br)c2C)n[nH]c1=S,-0.3,10.5,0.2,23887*,-2.0,0.2
CCN(CC)C(=O)CSc1nnc(-c2ccco2)n1N,-10.5,15.2,8.8,17289*,8.4,6.5
O=C(NCc1ccco1)c1cc2n(n1)C(C(F)(F)F)CC(c1ccc(Cl)c(Cl)c1)N2 (stereo not drawn),-4.8,13.4,-10.2,17695*,-4.2,10.3
Cc1cc(NC(=O)c2noc3c2CCCCC3)no1,-2.0,8.5,-7.4,9941,-0.7,3.7
COC(=O)c1ccccc1N=Nc1c(C)noc1C,33.6*,39.2,?,3984,3.4,7.6
Cc1ccc(C(NC(=O)C2CCN(Cc3ccc(Cl)c(Cl)c3)CC2)c2ccccn2)cc1 (stereo not drawn),0.7,/,-3.8,6329,-0.8,/
COc1ccc(NC(=O)CSc2nc(C)c3c(c2C#N)CCCC3)cc1,-0.5,27.0,-2.0,21814*,0.0,-2.5
O=C(CSc1nnc(Nc2ccccc2F)s1)Nc1cccc(S(=O)(=O)N2CCCCC2)c1,-6.6,5.7,-3.1,9511,-0.3,3.1
CCc1c(C)nc2ncnn2c1Nc1ccc(C)cc1,-2.5,20.7,-38.5,3741,-2.4,5.7
Cc1cc2cc(C)c3nnc(SCC(=O)Nc4ccc(S(=O)(=O)N5CCCCC5C)cc4)n3c2cc1C (stereo not drawn),-1.6,1.9,-0.3,2154,0.4,-46.0
COc1ccccc1C/C(N)=N/OC(=O)COc1cccc2ccccc12,-11.8,15.4,0.8,21885*,3.5,-6.2
O=C(CN1C(=O)c2ccccc2C1=O)OC(C(=O)c1ccc(Cl)cc1)c1ccccc1 (stereo not drawn),-1.3,26.1,-6.1,21488*,-4.4,-4.5
SMILES,Anthrax LF inh2,VHR inh abs,BoNT F protease,Autofluor counter,BoNT-A LC inh2,MazF activator
COc1ccc(-n2nnnc2SCC(=O)NC2CC2)cc1,-6.0,/,-23.2,8008,-9.5,-1.8
C=CCn1c(SCC(=O)Nc2ccccc2OC)nnc1-c1ccco1,/,-9.5,/,/,/,/
CN(CC(=O)Nc1ccc(F)cc1)C(=O)COc1ccccc1Cc1ccccc1,-13.3,/,?,?,-45.2,-1.0
CCCNC(=O)Cn1c(=O)/c(=C\c2ccc(-c3cccc([N+](=O)[O-])c3)o2)s/c1=C\C(=O)C(C)(C)C,15.5,-3.6,12.2,2727,32.6*,175.0*
CCOc1ccccc1-n1c(SCC(=O)NC)nnc1-c1ccco1,-6.3,3.8,-9.6,17639*,-5.6,0.7
Cc1ccc(-c2nc(C=Nc3ccc(O)cc3)c(O)o2)cc1,6.5,7.2,2.8,3595,-1.6,25.2
COC(=O)C[C@H]1c2cc(F)ccc2S(=O)(=O)N1c1ccc(N(C)C)cc1,-2.5,/,-6.9,3147,0.3,3.9
O=c1c2ccccc2nc(-c2ccccc2)n1CCCN1CCOCC1,-3.4,14.2,-5.1,16595*,-1.5,1.7
COc1ccccc1-c1cc(C(=O)Nc2cc(C)nn2-c2ccccc2)no1,-8.3,16.2,5.6,20928*,3.0,7.6
CC(C)(C)CC(C)(C)NC(=S)Nc1ccc2nc(-c3ccccn3)c(-c3ccccn3)nc2c1,18.3,3.6,17.9,6947,41.5*,-23.6
COC(=O)C1=CN(c2cccc(C)c2)C=C(C(=O)OC)C1c1cc(OC)c(O)c([N+](=O)[O-])c1,-0.2,-4.3,1.8,22321*,1.6,2.0
Cc1nc2ccccc2n1CC(O)Cn1c2ccccc2c2ccccc21 (stereo not drawn),-3.6,24.3,3.6,15620,?,-3.6
CCCN(C(=O)COC(=O)C12CCC(=O)N1c1ccccc1S2)c1c(N)n(Cc2ccccc2)c(=O)[nH]c1=O (stereo not drawn),-2.0,-11.2,4.7,5058,1.1,-0.9
O=C(CSc1nnc2scc(-c3ccccc3)n12)Nc1nsc(-c2ccccc2)n1,-0.2,-14.8,2.0,20413*,0.6,-9.9
CC(C)c1ccc(-c2nnn(Cc3nc4ccccc4s3)n2)cc1,-4.4,6.3,-7.3,16755*,-1.6,-2.6
CCn1c(SCc2cccc(C(F)(F)F)c2)nnc1-c1ccco1,-4.7,4.2,-0.9,22937*,-1.5,1.3
CCOC(=O)N1CCN(C(=O)CSCC(=O)Nc2nc(-c3ccc4c(c3)OCO4)cs2)CC1,-6.1,15.1,1.5,19205*,2.1,-2.0
O=C1NC(=O)/C(=C/c2ccc(-c3cccc([N+](=O)[O-])c3)o2)S1,/,34.6,/,/,/,9.2
Cc1cccc(C)c1NC(=O)CNC(=O)c1cccc(S(=O)(=O)NCc2cccs2)c1,3.0,/,-4.3,3782,-0.4,3.9
CCC(=O)Oc1ccc(-c2cnc3ccccc3n2)cc1,-2.8,2.7,3.4,10525,1.4,2.9
CN(C)S(=O)(=O)Nc1ccc(C(=O)O)cc1,-1.2,47.7,2.9,21783*,2.3,2.2
CC(C)(C)c1cccc(Oc2nn[nH]n2)c1,-5.1,14.4,-4.5,7873,-0.9,1.9
